D3 ag: agonists of human D3 dopamine receptor; D3R DiscoveRx beta-arrestin cells, luminescence, 90 min; max activation, %; hit rate 0.58% among 410,000; in the data active = max activation above about 30%; also: 0% is about no effect
Target sequence (P35462 whole entry, looked up): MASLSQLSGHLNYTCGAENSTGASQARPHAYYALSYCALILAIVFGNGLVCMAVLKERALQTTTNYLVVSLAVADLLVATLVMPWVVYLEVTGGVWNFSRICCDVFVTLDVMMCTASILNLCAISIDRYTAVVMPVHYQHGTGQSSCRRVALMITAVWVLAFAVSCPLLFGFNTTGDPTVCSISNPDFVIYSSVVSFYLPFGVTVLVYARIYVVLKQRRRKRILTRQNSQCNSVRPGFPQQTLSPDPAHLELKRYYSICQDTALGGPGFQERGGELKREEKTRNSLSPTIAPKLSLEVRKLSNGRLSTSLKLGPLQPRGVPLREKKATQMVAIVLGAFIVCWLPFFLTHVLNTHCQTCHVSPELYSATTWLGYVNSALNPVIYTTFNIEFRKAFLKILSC
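Agonist mode: compounds and dopamine controls were applied to plated cells for 90 min at 37 degrees C after an overnight attachment at 1500 cells/well. Luminescent read-out followed 30 - 60 minutes at room temperature with DiscoveRx detection reagent.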
D1 agonist: activates the human D1 dopamine receptor; AID 504660; hit rate 1% among 360,000; activation, % at 2 µM; P21728; HEK293 T-REx D1 cells, calcium flux, agonist mode; in the data active = activation above about 30%; also: 0% is about no effect
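Tetracycline-induced HEK293 TREx D1 cells, force-coupled to calcium signalling, were dye-loaded with a no-wash calcium kit. Compound was pin-added after a 10 s baseline. Fluorescence was read kinetically at 1 cycle/s for 180 s, with calcium rises flagged as agonism.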
D3 antag: antagonists of human D3 dopamine receptor | P35462 | D3R cells, DiscoveRx beta-arrestin luminescence, antagonist mode; stronger effect = lower value | max response, negative = inhibition, % | hit rate 2.5% among 360,000; in the data active = max response below about -50%; inconclusive = no clear call, values can overlap the other calls; also: % is scaled to controls: 0 for no effect and ±100 for the full control effect
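Cells plated overnight at 1500 cells/well, then exposed to library compounds with dopamine controls for 90 minutes at 37 degrees C. DiscoveRx reagent added for 30–60 minutes at room temperature; luminescence read, quantitative HTS format.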
D1 potentiator: human D1 dopamine receptor positive modulation | AID 504651 | potentiation, % at 10 µM | P21728 | HEK293 TREx D1 cells, calcium flux, dopamine EC20 potentiation | hit rate 0.036% among 360,000; in the data active = potentiation above about 30%; also: 0% is about no effect
D1 antag: human D1 dopamine receptor antagonism | P21728 | HEK293 TREx D1 cells, calcium flux, dopamine EC80; stronger effect = lower value | activity change, negative = inhibition, % at 10 µM | hit rate 3.2% among 360,000; in the data active = activity change below about -30%; also: % is scaled to controls: 0 for no effect and ±100 for the full control effect
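HEK293 T-REx cells expressing inducible, force-coupled D1 receptor; no-wash Ca dye, 30–90 min RT. Cmpd → 180 s read at 1 Hz → EC80 DA → 180 s read.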
* marks the source's active call; other numbers are inactive results; ? = inconclusive; nt = not tested or not shown; ! = not active in a repeat. Rows were chosen to be rich in hits. Some 6% of all compounds tested hit in one or more screens of this group.

SMILES	D3 ag	D1 agonist	D3 antag	D1 potentiator	D1 antag
CCOc1cc(N2C(=O)CC3CS(=O)(=O)CC32)c(OCC)cc1NC(=O)c1ccccc1 (configuration not stated)	-3	4	-62*	0	-4
COc1cc(C=C(C#N)c2ccc([N+](=O)[O-])cc2)ccc1O	-17	nt	-52*	nt	nt
NC1[C@H]2CN(c3nc4c(cc3F)c(=O)c(C(=O)O)cn4-c3ccc(F)cc3F)C[C@@H]12 (some centres not stated)	3	nt	nt	nt	nt
CCCC(=O)c1c[nH]c(C(=O)NCc2cccnc2)c1	-12	0	-88*	-12	-5
NC(N)=NN=C1CCC(c2ccccc2)CC1 (configuration not stated)	-9	2	-20	37*	7
COc1ccc(C)cc1NC(=O)C1CCN(S(=O)(=O)c2c(C)noc2/C=C/c2ccco2)CC1	-4	0	nt	5	3
O=C(Nc1ccccc1)NC1CCN(Cc2nnnn2C2CCCCC2)CC1	-3	0	-70*	-2	0
O=C(NCCCN1CCCC1)C1CCC(=O)N1C1CCCCC1 (configuration not stated)	1	-1	-12	2	13
Cc1ccc(NC(=O)C(=O)NCC(c2cccnc2)N2CCc3ccccc3C2)cc1 (configuration not stated)	3	4	nt	-2	-1
O=c1[nH]c2ccccc2c(O)c1-[n+]1ccccc1	32*	3	-18	-4	-1
CS(=O)(=O)Nc1ccccc1C(=O)Nc1cccc(Cl)c1	12	38*	25	-1	-33*
CN(C)S(=O)(=O)Oc1ccc(C(=O)Nc2cccc(Cl)c2)cc1	-5	24	-10	-7	-47*
Cc1nnc(SCC2=C(C(=O)O)N3C(=O)C(NC(=O)c4cccc(F)c4F)C3SC2)s1 (configuration not stated)	-2	2	-11	-9	-73*
COC(=O)c1ccc(NC(=O)CC2C(=O)N(c3ccccc3)C(=O)N2Cc2ccco2)cc1 (configuration not stated)	4	1	nt	-8	5
Cc1ccc(C)n1-c1nn(S(=O)(=O)c2ccccc2)c2cccc(F)c12	-5	2	-25	2	19
CN(C)c1ccc(C(CNS(=O)(=O)c2ccc(Br)cc2)N2CCCC2)cc1 (configuration not stated)	-14	0	nt	2	-21
O=C(CCC(=O)N1CC2CCCN2c2ccccc21)NCc1ccccc1 (configuration not stated)	-6	1	nt	-4	9
Cc1ccc(C2CC(=O)Nc3cc4c(cc32)OCCO4)cc1 (configuration not stated)	-4	32*	nt	2	2
CCC(C)NCCCOc1ccc(C)cc1OC (configuration not stated)	-8	0	?	-10	0
CCOC(=O)CSc1nc2ccc(N)cc2s1	2	-1	0	-4	2
COc1ccc(C)cc1NC(=O)c1cc2c(s1)-c1ccccc1SC2	7	2	nt	0	-32*
Cc1ccc(N2CCN(C(=O)c3cn(C)c4ccc(S(=O)(=O)N5CCCC5)cc4c3=O)CC2C)cc1 (configuration not stated)	-2	0	nt	3	-82*
CCN(Cc1ccccc1)c1ccc(/C=C(\C#N)c2ccccn2)cc1	-23	31*	-16	10	12
Cc1nn(C)cc1/C=N/NC(=O)C1(O)c2ccccc2-c2ccccc21	-1	1	9	-6	-34*
C=C1C(=O)O[C@@H]2[C@H]1[C@@H](OC(=O)/C(C)=C/C)C/C(C)=C\C(=O)/C=C(\C)[C@@H]2O	-35	1	-52*	6	20
SMILES	D3 ag	D1 agonist	D3 antag	D1 potentiator	D1 antag
Cc1ccc(S(=O)(=O)Nc2ccc(N3CCN(C)CC3)nc2)cc1	-16	5	-59*	5	9
CN(CC(=O)NC1CCN(Cc2ccccc2)CC1)S(=O)(=O)c1ccc(Br)s1	-20	13	-56*	5	-19
COc1ccc(OC)c(CNC(=O)c2cc3ccc4cccnc4c3[nH]2)c1	-1	11	nt	-4	-6
O=C(O)CCCN1C(=O)C2C3CCC(C3)C2C1=O (configuration not stated)	3	nt	-73*	nt	nt
COc1ccc(CCN2C(=S)N(C)C(=O)C2CC(=O)Nc2ccc(OC)cc2)cc1 (configuration not stated)	-6	7	-20	-4	-11
O=C(O)C(Sc1ccncn1)c1ccccc1 (configuration not stated)	4	1	-17	2	-35*
CC1CCN(CCOc2cccc(Br)c2)CC1	3	5	-75*	-9	-4
Cn1cccc1/C=C1\Cc2ccccc2C1=O	4	4	26	1	7
Cc1ccc(CN2C(=O)C3(SCC(=O)N3c3ccc(C)c(C)c3)c3ccccc32)cc1 (configuration not stated)	-10	4	nt	2	1
CC(C)CCNC(=O)CN1C(=O)CCn2nc(-c3cn(C)c4ccccc34)cc21	-17	0	nt	-2	-14
COc1cccc(N2CCN(CC(=O)Nc3nnc(-c4ccccc4)s3)CC2)c1	1	2	12	-5	-2
COc1cc2c(c(OC)c1OC)-c1c(cc(OC)c(OC)c1OC)C[C@H](C)[C@H](C)C2	-19	6	-28	-1	17
COc1ccc2nc(SCC(=O)Nc3ccc(S(=O)(=O)N4CCCC4)cc3)c(C#N)cc2c1	16	2	8	2	8
CCn1ccc2c(OCC(=O)Nc3ccccc3C(F)(F)F)cccc2c1=O	16	2	nt	-3	nt
O=C(O)C1CCN(C(=O)c2csc(-c3ccc4c(c3)CCO4)n2)CC1	-3	3	-8	1	-34*
Cc1ccc(S(=O)(=O)N(C)c2ccc(C(=O)NCc3cccnc3)cc2)cc1	-3	0	-12	-1	-9
CCOC(=O)N1CCN(c2ccc(C(C)=O)cc2F)CC1	-2	1	33	-11	-12
CC1CCCCC12NC(=O)N(CC(=O)N1CCN(S(=O)(=O)c3cccs3)CC1)C2=O (configuration not stated)	4	2	4	-2	-9
Cc1cc(C)n2nc(C(=O)OCC(=O)NCc3ccc(Cl)cc3)nc2n1	2	-1	18	-6	-33*
CCCC(=O)O[C@]1(C(=O)COC(=O)CC)[C@@H](C)C[C@H]2[C@@H]3CCC4=CC(=O)C=C[C@]4(C)[C@@]3(F)[C@@H](O)C[C@@]21C	-7	nt	nt	nt	nt
Cc1ccc(Cn2c(CN3CCN(C(=O)c4ccco4)CC3)nc3c2c(=O)n(C)c(=O)n3C)cc1	37*	8	20	4	-4
Nc1c(C(=O)Nc2ccc(Cl)cc2F)sc2nc(-c3cccs3)ccc12	8	16	nt	0	-38*
CCOC(=O)c1ccc(NC2=CC(c3ccc(F)cc3)N(c3ccc(C(=O)OCC)cc3)C2=O)cc1 (configuration not stated)	3	-1	nt	4	1

Bioassay records as filed in PubChem.
